According to PubChem BioAssay AID1159580 (chemical genetic matrix, 2015):
Values joined by “and” are separate entries in the source; they are usually repeats but may differ in a detail not shown here. Identical values can stand only once. Screen size: about 5,500 compounds; about 2,000 (36%) were called active. Roughly 18% stayed inconclusive and do not appear here. Cut-off read from the data, not from the text of the source: active = normalized growth mostly below about 0.91 (no sharp cut-off); inconclusive = no clear call, values can overlap the other calls; inactive = mostly above about 0.92. This is one part of the list.

Experiment: chemical genetic growth profiling, strain panel (AID 1159580);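 note: tested at 20 µM; growth read once vehicle control cultures reached saturation at 30 °C; 1 = growth at the plate median or of vehicle wells; lower values mean less growth of the strain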
Conditions: S. cerevisiae deletion strains, growth OD

Measured: normalized growth

CN1C(=O)CCS(=O)(=O)C1c1ccc(Cl)cc1 (stereo unspecified)
inactive: locus YAL013W, strain DEP1, stronger effect = lower value 1.01 | locus YAL021C, strain ccr4, stronger effect = lower value 0.981 | locus YAL026C, strain drs2, stronger effect = lower value 0.982 | locus YAL030W, strain snc1, stronger effect = lower value 0.992 | locus YAL040C, strain CLN3, stronger effect = lower value 1.03 | locus YBL061C, strain skt5, stronger effect = lower value 1 | locus YBR009C, strain hhf1, stronger effect = lower value 0.953 | locus YBR021W, strain FUR4, stronger effect = lower value 1.02 | locus YBR023C, strain chs3, stronger effect = lower value 0.995 | locus YBR171W, strain sec66, stronger effect = lower value 0.988 | locus YBR229C, strain ROT2, stronger effect = lower value 1.01 | locus YBR231C, strain swc5, stronger effect = lower value 0.965 | locus YBR279W, strain paf1, stronger effect = lower value 0.99 | locus YCL011C, strain gbp2, stronger effect = lower value 1.01 | locus YCL016C, strain dcc1, stronger effect = lower value 1.01 | locus YCL029C, strain bik1, stronger effect = lower value 1.02 | locus YCL061C, strain MRC1 (second series), stronger effect = lower value 0.999 | locus YCL061C, strain MRC1, stronger effect = lower value 0.99 | locus YCL069W, strain vba3, stronger effect = lower value 0.949 | locus YCR088W, strain abp1, stronger effect = lower value 0.982 | locus YDL005C, strain med2, stronger effect = lower value 0.991 | locus YDL035C, strain GPR1, stronger effect = lower value 1.02 | locus YDL040C, strain nat1, stronger effect = lower value 0.973 | locus YDL074C, strain BRE1, stronger effect = lower value 1.04 | locus YDL101C, strain DUN1, stronger effect = lower value 1.02 | locus YDL134C, strain PPH21, stronger effect = lower value 1.01 | locus YDL185W, strain tfp1, stronger effect = lower value 1.03 | locus YDL192W, strain arf1, stronger effect = lower value 1.01 | locus YDR001C, strain nth1, stronger effect = lower value 0.976 | locus YDR069C, strain doa4, stronger effect = lower value 0.971 | locus YDR101C, strain arx1, stronger effect = lower value 1.01 | locus YDR137W, strain rgp1, stronger effect = lower value 0.993 | locus YDR150W, strain NUM1, stronger effect = lower value 1.01 and 1 | locus YDR159W, strain sac3, stronger effect = lower value 0.883 | locus YDR162C, strain NBP2, stronger effect = lower value 1.02 | locus YDR195W, strain ref2 0.956 | locus YDR297W, strain sur2, stronger effect = lower value 0.983 | locus YDR318W, strain mcm21, stronger effect = lower value 1.01 | locus YDR334W, strain swr1, stronger effect = lower value 0.951 | locus YDR335W, strain msn5, stronger effect = lower value 0.972 | locus YDR363W, strain ESC2, stronger effect = lower value 1.03 | locus YDR388W, stronger effect = lower value 1.01 | locus YDR392W, strain spt3, stronger effect = lower value 0.939 | locus YDR502C, strain sam2, stronger effect = lower value 1.01 | locus YEL003W, strain gim4, stronger effect = lower value 0.982 | locus YEL037C, strain rad23, stronger effect = lower value 0.982 | locus YEL061C, strain CIN8 (second series), stronger effect = lower value 0.995 | locus YEL061C, strain CIN8, stronger effect = lower value 1.01 | locus YER002W, strain NOP16, stronger effect = lower value 1.01 | locus YER015W, strain faa2, stronger effect = lower value 0.985 | locus YER016W, strain bim1, stronger effect = lower value 1.03 | locus YER110C, stronger effect = lower value 1.01 | locus YER111C, strain swi4, stronger effect = lower value 0.996 | locus YER155C, strain BEM2 (second series), stronger effect = lower value 1 | locus YER155C, strain BEM2, stronger effect = lower value 1.01 | locus YER167W, strain BCK2, stronger effect = lower value 1.01 | locus YFR010W, strain ubp6, stronger effect = lower value 0.954 | locus YGL078C, strain dbp3, stronger effect = lower value 0.998 | locus YGL086W, strain mad1, stronger effect = lower value 1.01 | locus YGL167C, strain pmr1, stronger effect = lower value 0.963 | locus YGL173C, strain kem1, stronger effect = lower value 0.953 | locus YGL227W, strain vid30, stronger effect = lower value 0.98 | locus YGL240W, strain doc1, stronger effect = lower value 0.963 | locus YGL248W, strain PDE1, stronger effect = lower value 1.01 | locus YGL253W, strain hxk2, stronger effect = lower value 0.995 | locus YGR078C, strain PAC10, stronger effect = lower value 1.02 | locus YGR135W, strain pre9, stronger effect = lower value 1.01 | locus YGR229C, strain SMI1, stronger effect = lower value 1.03 | locus YGR252W, strain gcn5, stronger effect = lower value 1.01 | locus YHR013C, strain ard1, stronger effect = lower value 0.982 | locus YHR027C, strain rpn1, stronger effect = lower value 0.98 | locus YHR030C, strain SLT2, stronger effect = lower value 1.01 and 0.973 | locus YHR079C, strain IRE1 (second series), stronger effect = lower value 1.02 | locus YHR079C, strain IRE1, stronger effect = lower value 0.97 | locus YHR094C, strain hxt1, stronger effect = lower value 1.01 | locus YHR129C, strain ARP1, stronger effect = lower value 1.01 | locus YHR142W, strain chs7, stronger effect = lower value 0.975 | locus YHR200W, strain rpn10, stronger effect = lower value 1.01 | locus YIL066C, strain RNR3, stronger effect = lower value 1.02 | locus YIL073C, strain SPO22, stronger effect = lower value 1.05 | locus YIL125W, strain kgd1, stronger effect = lower value 1.01 | locus YIR030C, strain dcg1, stronger effect = lower value 1.01 | locus YJL092W, strain hpr5, stronger effect = lower value 0.997 | locus YJL095W, strain BCK1 (second series), stronger effect = lower value 0.977 | locus YJL095W, strain BCK1, stronger effect = lower value 1.04 and 0.994 | locus YJL115W, strain asf1, stronger effect = lower value 0.967 | locus YJL129C, strain trk1, stronger effect = lower value 0.994 | locus YJL134W, strain LCB3, stronger effect = lower value 1.01 | locus YJL154C, strain vps35, stronger effect = lower value 0.989 | locus YJL164C, strain tpk1, stronger effect = lower value 0.997 | locus YJL166W, strain qcr8, stronger effect = lower value 0.943 | locus YJL168C, strain set2, stronger effect = lower value 1.01 | locus YJL187C, strain SWE1 (second series), stronger effect = lower value 1.03 | locus YJL187C, strain SWE1, stronger effect = lower value 0.994 | locus YJR043C, strain POL32, stronger effect = lower value 1.02 | locus YJR066W, strain TOR1, stronger effect = lower value 0.885
